Values without a mark were called inactive. No rule for the calls is given here.
Target: Pantothenate synthetase (Mycobacterium tuberculosis (strain ATCC 25618 / H37Rv)) (UniProt P9WIL5)
Test: Recombinant Mtb pantothenate synthetase (PanC) inhibitors, coupled enzyme, confirmatory (AID 375);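 also: 0% = full reaction with vehicle and 100% = no enzyme background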
Conditions: coupled enzyme assay; at 10 µM, active compounds read high

Pantothenate synthetase (Mycobacterium tuberculosis (strain ATCC 25618 / H37Rv)), sequence (P9WIL5 whole entry, looked up): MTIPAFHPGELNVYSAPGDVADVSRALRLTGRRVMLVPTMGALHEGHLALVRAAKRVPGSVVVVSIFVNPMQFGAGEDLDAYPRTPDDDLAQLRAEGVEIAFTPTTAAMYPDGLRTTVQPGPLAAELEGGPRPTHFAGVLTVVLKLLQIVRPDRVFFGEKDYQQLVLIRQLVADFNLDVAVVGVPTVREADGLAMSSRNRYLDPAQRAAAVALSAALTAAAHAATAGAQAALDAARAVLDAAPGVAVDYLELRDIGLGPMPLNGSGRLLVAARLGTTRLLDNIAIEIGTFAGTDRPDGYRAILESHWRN

Row | Structure (SMILES) | inhibition [%]
1 | COCCN(C(=O)CNC(=O)c1ccco1)C(C(=O)NC1CCCCC1)c1cccc(OC)c1 (stereo not given) | 0
2 | O=C(NCc1cccnc1)c1ccc2c(c1)OCO2 | 0
3 | CCc1nc(SCC(=O)Nc2nccs2)c2oc3ccccc3c2n1 | 0
4 | CC(=O)C1=C(C)NC(C)=C(C(C)=O)C1c1cccs1 | 0
5 | COc1ccc(C(=O)CSc2nnc(-c3ccc(C)cc3)o2)cc1 | 1
6 | C=CCn1cc(C(=O)NCCOC)c(=O)c2cc(S(=O)(=O)N(CC)CC)ccc21 | 0
7 | CCN1CCN(c2nc3c(C)cccn3c(=O)c2/C=C(\C#N)S(=O)(=O)c2ccccc2)CC1 | 0
8 | COc1c2ccoc2nc2c(OC)c(OCC(O)C(C)(C)O)ccc12 (stereo not given) | 0
9 | Cc1cccnc1NC(=O)CCCN1C(=O)c2ccccc2C1=O | 0
10 | CCCCCn1c(CN2CCN(C)CC2)nc2c1c(=O)n(C)c(=O)n2C | 0
11 | COc1ccc(OCCOC(=O)c2cccs2)cc1 | 0
12 | Cc1cnc(C(=O)NCCc2ccc(S(=O)(=O)NC(=O)NC3CCCCC3)cc2)cn1 | 5
13 | O=C(O)c1ccc2c3c(ncnc13)-c1ccccc1C2=O | 1
14 | Nc1c(Sc2ccccc2)c(=O)[nH]c(=O)n1Cc1ccccc1 | 0
15 | COC(=O)c1ccc(-c2ccc(CNCC(O)c3ccccc3)o2)cc1 (stereo not given) | 1
16 | COC(=O)CN1C(=O)C2(C(C#N)=C(N)Oc3c2c(C)nn3-c2ccccc2)c2ccccc21 (stereo not given) | 3
17 | CCOC(=O)C1CCCN(C(=O)c2ccc(CS(=O)(=O)Cc3ccccc3C)o2)C1 (stereo not given) | 3
18 | CN(C1CCS(=O)(=O)C1)S(=O)(=O)c1cccc2nsnc12 (stereo not given) | 2
19 | CCOc1cccc(Oc2ccc(C(F)(F)F)cn2)c1 | 0
20 | Cc1nn(-c2nc3ccccc3s2)c(C)c1Oc1ccccc1O | 2

Row | Structure (SMILES) | inhibition [%]
21 | Cc1nn(S(=O)(=O)N2CCCCC2)c(C)c1Br | 0
22 | COc1ccc(OC)c2[nH]c(=O)c(CCNC(=O)C(C)C)cc12 | 0
23 | Cn1c(=O)oc2cc(S(=O)(=O)N3CCCC(C(=O)NCC4COc5ccccc5O4)C3)ccc21 (stereo not given) | 0
24 | CC(C)c1ccc(-c2nc(N3CCCCC3)[nH]c(=O)c2C#N)cc1 | 5
25 | COc1ccccc1CN1C(=O)CCC1(C)C(=O)NC1CCCCCC1 (stereo not given) | 8
26 | O=C1CN(C(=O)COC(=O)C23CC4CC(CC(O)(C4)C2)C3)c2ccccc2N1 | 19
27 | CCCOc1ccc(N2C(=O)CC(NCCCN3CCC(C(N)=O)CC3)C2=O)cc1 (stereo not given) | 4
28 | Cc1[nH]c(=O)[nH]c(=O)c1S(=O)(=O)Nc1ccc(Oc2ccccc2)cc1 | 6
29 | Fc1ccccc1C(c1nnnn1Cc1ccc2c(c1)OCO2)N1CCN(Cc2ccccc2)CC1 (stereo not given) | 3
30 | CC1(C)CC(=O)c2cc(OCC(=O)N3CCN(c4ccccc4F)CC3)ccc2O1 | 6
31 | CCCCc1oc2ccccc2c1C(=O)c1cc(I)c(OCCN(CC)CC)c(I)c1 | 8
32 | CC1CCCN(C(=O)CN2C(=O)c3ccccc3C2=O)C1 (stereo not given) | 3
33 | CCN(CC)CCCNC(=O)c1cn(C)c2ccc(S(=O)(=O)N(C)C)cc2c1=O | 10
34 | CC(C)CSc1nc2ccccc2n1CC(N)=O | 5
35 | CC(C)(C)NC(=O)Cn1c(=O)oc2ccc(Cl)cc21 | 0
36 | COc1ccc(CNC(=O)c2cc3c(=O)n4ccccc4nc3n(Cc3ccco3)c2=N)cc1 | 0
37 | CN(C)CCCN1C(=O)c2oc3ccccc3c(=O)c2C1c1cccs1 (stereo not given) | 0
38 | COc1ccc(C(C(=O)NC2CCCCC2)N2CCC3(CC2)OCCO3)cc1 (stereo not given) | 0
39 | CC1=C(C(=O)N2CCOCC2)C(c2ccsc2)C2=C(CCCC2=O)N1 (stereo not given) | 0
40 | C=CCn1c(SCn2nnc3ccccc3c2=O)nnc1-c1ccc(Br)cc1 | 2
